# “And” between values parts separate entries of the source, which are not always exact repeats. Identical values can stand only once. Hit rate of the full screen: of about 16,000 compounds, about 5,800 (36%) were called active. Roughly 23% stayed inconclusive and do not appear here. Some of the results follow. Values without a mark were called inactive. Calls come from the whole dose curve; as a rule, active = well fitted curve in the direction sought with a large enough effect; inconclusive = small, poorly fitted or top-dose-only effect, or effect the other way; inactive = no such curve, though single readings can be large or run the other way.
# Target: Cytochrome P450 2C19 (Homo sapiens) (UniProt P33261)
# Experiment: Cytochrome panel assay with activity outcomes
# Settings: recombinant CYP, pro-luciferin dealkylation, luminescence, p450-cyp2c19; series mostly up to 57.1 µM
# % is set by controls: 0 for no effect and ±100 for the full control effect.
# Cytochrome P450 2C19 (Homo sapiens), sequence (P33261 whole entry, looked up): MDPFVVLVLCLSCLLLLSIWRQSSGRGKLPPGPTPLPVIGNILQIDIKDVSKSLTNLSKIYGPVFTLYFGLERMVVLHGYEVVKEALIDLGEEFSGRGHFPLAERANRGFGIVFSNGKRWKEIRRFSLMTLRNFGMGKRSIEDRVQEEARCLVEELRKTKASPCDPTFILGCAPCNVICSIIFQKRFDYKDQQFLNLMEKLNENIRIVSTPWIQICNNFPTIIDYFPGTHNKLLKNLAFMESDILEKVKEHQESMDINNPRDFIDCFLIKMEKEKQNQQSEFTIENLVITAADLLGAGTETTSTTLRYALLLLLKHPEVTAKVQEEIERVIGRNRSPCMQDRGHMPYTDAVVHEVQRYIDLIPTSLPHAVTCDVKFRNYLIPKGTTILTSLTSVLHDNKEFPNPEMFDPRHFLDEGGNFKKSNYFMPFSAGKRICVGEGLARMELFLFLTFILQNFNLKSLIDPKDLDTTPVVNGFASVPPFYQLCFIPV
SMILES,AC50,"activity, negative = inhibition"
CCC1(c2ccccc2)C(=O)NCNC1=O,inactive,–
COc1ccccc1CNc1ccnc(-c2ccoc2)n1,7.94 µM (active),–
COCCN1CN=C(Nc2nc3ccccc3o2)NC1,inactive,–
O=C(CN(C(=O)CSc1nc2ccccc2o1)c1cccc(F)c1)NC1CCCCC1,1 µM (active),–
O=C(O)C(Cl)(c1ccccc1)c1ccccc1,–,-2.62% [at 11.4 µM]
CC(C)NC(=O)N1CC2(CCN(S(=O)(=O)c3ccccc3)CC2)C1,inactive,–
COc1ccc(Cl)cc1NC(=O)C12CCC(C)(C(=O)O1)C2(C)C (centres undefined),1.26 µM (active),–
Cc1cc2nc(SCCOC(=O)Nc3ccc(Cl)cc3)nc(C)c2cc1C,0.794 µM (active),–
Cc1c(Cl)c([N+](=O)[O-])nn1Cc1ccc(C(=O)N/N=C\c2cccc(Br)c2)o1,1.12 µM (active),–
CO[C@H]1COC(=O)C/C=C\[C@H](C)[C@H](OC)COC(=O)[C@@H](C)COC(=O)C/C=C\[C@@H]1C,–,-8.22% [at 11.4 µM] and -6.35% [at 11.4 µM]
CCn1c(-c2nonc2NC(=O)c2ccccc2)nc2ccccc21,1.58 µM (active),–
O=c1[nH][nH]c(C(F)(F)F)c1C=Nc1cccc(Cl)c1,inactive,–
NCCNS(=O)(=O)c1cccc2cnccc12,inactive,–
CCOC(=O)c1sc2c(c1C)c(=O)c(C(=O)OCC)cn2CC,inactive,–
COC(=O)c1sccc1NC(=O)c1cc(-c2cc(C)ccc2C)nc2ccccc12,2.51 µM (active),–
CCN(CC)C(=O)CSc1nnc(-c2ccco2)n1N,inactive,–
O=C(c1csnn1)N1CCC2(CC1)CN(c1ccccn1)C2,inactive,–
Cc1nc2c(n1C1CCCCC1)C(=O)c1ccccc1C2=O,2.82 µM (active),–
CS(=O)(=O)N1CCC[C@@]2(CCN(C(=O)Nc3ccccc3)C2)C1,inactive,–
C=CCn1c(SCc2ccccc2)nc2scc(-c3ccc(C)o3)c2c1=O,inactive,–
COc1ccc(C(=O)N2CCC[C@@]3(CCN(C(=O)NC(C)C)C3)C2)cc1,inactive,–
COc1cc(/C=N\NC(=O)C2C(=O)NCC2c2ccccc2)cc(OC)c1O (centres undefined),inactive,–
CC(C)c1ccc(NC(=O)N(CCc2nc3ccccc3[nH]2)C2CCCC2)cc1,7.08 µM (active),–
C[C@]1(c2ccccc2)OC(C(=O)O)=CC1=O,inactive,–
Cc1sc(NC(=O)C2CCCCC2)c(C#N)c1-c1ccccc1,2.82 µM (active),–

SMILES,AC50,"activity, negative = inhibition"
CC1CCC(C(C)C)C(OCC(O)CN2CCN(Cc3ccccc3)CC2)C1 (centres undefined),3.55 µM (active),–
C=CCNC(=O)/C(=C\c1ccc2c(c1)OCO2)NC(=O)c1ccc(Br)cc1,8.91 µM (active),–
CCOc1ccc(NC(=O)c2ccc(OC)cc2)cc1,inactive,–
CN(C)C(=O)c1ccc(-c2nc(NCc3cccnc3)c3ccccc3n2)cc1,inactive,–
COc1ccc(N2CCN(Cc3nc4c(c(=O)n(C)c(=O)n4C)n3CC(C)=O)CC2)cc1,inactive,–
Cc1cc(C)nc(NC(=O)/C=C/c2ccc(Cl)cc2Cl)c1,15.8 µM (active),–
COc1ccc(NC(=O)N2CCC3(CC2)CCN(S(C)(=O)=O)CC3)cc1,3.16 µM (active),–
CCOc1ccc(N2C(=O)/C(=C/c3cccs3)N(CC(=O)OC)C2=S)cc1,inactive,–
COc1ccc(CCNC[C@H](O)c2ccc(O)cc2)cc1OC,inactive,–
Cn1c(=O)c2[nH]c(CCC(=O)O)nc2n(C)c1=O,–,12% [at 11.4 µM]
Cn1c(=S)c2[nH]c(SCCCc3ccccc3)nc2n(C)c1=O,–,-28.4% [at 11.4 µM]
CCCCCC(=O)N1CCCC(c2nc(-c3ccc(OC)cc3)no2)C1 (centres undefined),7.08 µM (active),–
CSC(=NC#N)N1CCN(c2ccc(Cl)cc2)CC1,0.708 µM (active),–
COc1ccc2[nH]cc(CCNc3cc(-c4ccccc4OC)ncn3)c2c1,3.16 µM (active),–
COc1cccc(Cn2c(=O)cnc3cnc(Nc4cccc(OC)c4)nc32)c1,3.98 µM (active),–
Cc1cccc(NC(NC(=O)c2cccnc2)C(Cl)(Cl)Cl)c1 (centres undefined),2.82 µM (active),–
O=C(O)c1ccc2c(c1)C(=O)N(C(Cc1ccc(O)cc1)C(=O)O)C2=O (centres undefined),inactive,–
Cc1ccc2nc(Cc3ccc(N)cc3)[nH]c2c1,3.55 µM (active),–
CCC(C)C(NS(=O)(=O)c1ccc(C)cc1)C(=O)Oc1ccc2c3c(c(=O)oc2c1)CCC3 (centres undefined),3.98 µM (active),–
O=C1CCCN1c1ccc(S(=O)(=O)Oc2cccc(Cl)c2)cc1[N+](=O)[O-],0.501 µM (active),–
CN(C)C=Nc1ccc2nn(-c3ccccc3)nc2c1,17.8 µM (active),–
CCCCc1n[nH]c2c1/C(=N/O)CC(c1ccccc1)C2 (centres undefined),0.447 µM (active),–
COC(=O)c1nc(NC(=O)c2ccccc2)n[nH]1,inactive,–
CCOC(=O)C1=C(C)NC2(O)c3ccccc3C(=O)C12O (centres undefined),inactive,–
